Data published in PubChem BioAssay (NCI).
About 83,000 compounds went through this panel and 20% of them were active in at least one assay; those are over-represented in the sample as a whole.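 Single-concentration screen, 48 h exposure, 96-well plates. Endpoint: percent growth. Below 10 = active.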 Activity calls are given as the source filed them.

The compounds below were run on T-47D breast (assay: NCI-60 one-dose screen, 48 h (100 = growth as untreated, 0 = no growth, -100 = all killed)). Settings: 10 µM unless noted.
Description: Growth inhibition of the T-47D human tumor cell line is measured as a screen for anti-cancer activity. Cells are grown in 96 well plates and exposed to the test compound for 48 hours. Compounds are tested at a single concentration, which is 10^-5 M for most compounds. The reported endpoint is percent growth (GI% or GIPRCNT), where numbers from 0 - 100% represent growth inhibition, and numbers from -100% - 0 represent cell death. For example, a value of 40 represents 60% growth inhibition. A value of 0 means no net growth occurred over the course of the experiment. A value of -40 indicates 40% of cells at the beginning of the experiment died by the end of the experiment. A value of -100 means all cells are dead at the end of the experiment.
NCI-60 Human Tumor Cell Lines Screen was performed using the standard one-dose NCI protocol, which is described in more detail at https://dtp.cancer.gov/discovery_development/nci-60/default.htm.
Compounds with GIPRCNT values below 10 were considered active. Activity score was based on GIPRCNT using the following formula: […]
Score is 0 for GIPRCNT values of 100 or above, 50 for GIPRCNT values of 0, and 100 for GIPRCNT values of -100.
`COc1ccc(N=C2NN=C(c3c[nH]c4ccccc34)CS2)cc1OC` was tested, and the growth was 57.5% (inactive). In the case of `Nc1cc(Br)cc2c1[nH]c(=O)c1ccccc12`, the growth is reported as 79.6% (inactive). `O=c1cc(CNc2cc(F)cc(F)c2)c2ccc(I)cc2[nH]1` was tested, and the growth was 35.8% (inactive). In the case of `c1ccc(-c2c(-c3ccccc3)[n+](Cc3ccc4ccccc4c3)cn2Cc2ccc3ccccc3c2)cc1`, the growth is reported as -74.3% (active). With `CCN(CC)CCCC(Cc1ccccc1)Nc1c2ccc(Cl)cc2nc2ccc(OC)cc12` (stereo not given) the growth was -6.99% (active). With `Cn1c(C#N)ccc1-c1ccc(F)c(NC(=O)c2ccc(F)cc2)c1` the growth was 60.4% (inactive). For `COC(=O)/C=C1/SC(=NCc2ccccc2)N(CCc2c[nH]c3ccccc23)C1=O`, the growth was 53.5% (inactive). In the case of `Oc1c(I)cc(I)cc1CN(Cc1ccccn1)Cc1ccccn1`, the growth is reported as 22.4% (inactive). With `N#Cc1c(-c2ccccc2)cc(-c2ccccc2)n(CCCCC(=O)NO)c1=O` the growth was 9.65% (active). For `CCOC(=O)C(CCN(C)C)c1ccccc1` (stereo not given), the growth was 103% (inactive). `CC(C)Cc1nc(Nc2ccccc2)[nH]c(=O)c1C#N` was tested, and the growth was 40.8% (inactive). In the case of `CCOC(=O)c1nnn(Cc2cc(=O)oc3ccc(O)cc23)c1C`, the growth is reported as 98% (inactive). `O=S(=O)(N=C1C(Cl)=C(Cl)C(=NS(=O)(=O)c2ccccc2)C(Cl)=C1Cl)c1ccccc1` was tested, and the growth was 88.9% (inactive). In the case of `C=C1CC[C@@H]2C(C)(C)[C@H](O)CC[C@@]2(C)[C@@H]1COc1ccc2ccc(=O)oc2c1`, the growth is reported as 7.88% (active). With `COc1ccc(-c2cn(Cc3cc4ccccc4s3)nn2)cc1OCCN1CCCCC1` the growth was 85.1% (inactive). `COc1ccc2c(c1)CC[C@@H]1[C@@H]2CC[C@]2(C)C3C(=CC(COC(C)=O)C4C(=O)N(c5ccc(Cl)cc5)C(=O)C43)C[C@@H]12` (stereo not given in full) was tested, and the growth was 105% (inactive). With `CC12OC(CC(O)C1O)n1c3ccccc3c3c4c(c5c6ccccc6n2c5c31)C(=O)N(CCN1CCCC1)C4=O` (stereo not given) the growth was 21.9% (inactive). `Fc1cccc(CNc2c3ccccc3nc3ccccc23)c1` was tested, and the growth was 42.7% (inactive). `N#Cc1ccc(/C=C/c2cn(-c3ccccc3)nc2-c2cccc([N+](=O)[O-])c2)cc1` was tested, and the growth was 75% (inactive). For `Cc1cccc(N2C(=O)/C(=C/C(Cl)=C/c3ccc([N+](=O)[O-])cc3)SC2=S)c1C`, the growth was 5.42% (active). `COc1ccc2c(O)c(/C=C3\N=Nc4ncccc43)oc2c1C[C@@H]1CCNC[C@H]1F` was tested, and the growth was 29.7% (inactive). In the case of `CNC(=O)c1cc(Oc2ccc3c(c2)sc2nc(-c4ccc(NC(=O)[C@@H](NC(=O)OC)C(C)C)cc4)cn23)ccn1`, the growth is reported as 8.68% (active). In the case of `COC(=O)c1ccc2c(c1)c1c(C)c3cnccc3c(C)c1n2C`, the growth is reported as -21.6% (active). With `Nc1cc(-c2ccc(Cl)cc2)nn1-c1nnc(/C=C/c2ccco2)c(=O)[nH]1` the growth was 62.7% (inactive). For `COC(=O)c1c2c(c[n+]([O-])c1C)C(=O)C=C(NCc1ccccc1)C2=O`, the growth was -47.7% (active). `COCCOC(C)C(/C=N/NC(N)=S)=N/NC(N)=S` (stereo not given) was tested, and the growth was 28.7% (inactive). For `O=C(Nc1cc(Cl)cc(Cl)c1)Oc1c(Cl)c(Cl)c(Cl)c(Cl)c1Cl`, the growth was 77.5% (inactive). With `CN(C)CCC(CCN(C)C)(C(=O)O)c1ccccc1` the growth was 104% (inactive). For `O=CN1N=C(c2cccc(Nc3ccnc4cc(Cl)ccc34)c2)CC1c1ccc(Cl)cc1` (stereo not given), the growth was 43.3% (inactive). For `COc1cc(Cc2cc(OC)c(O)c(OC)c2)cc(OC)c1O`, the growth was 109% (inactive). In the case of `COc1ccc(C2[C@@H](c3ccccc3)C(=O)N2c2cc(OC)c(OC)c(OC)c2)cc1F` (stereo not given in full), the growth is reported as 61.7% (inactive). With `COC(=O)c1c2c(c(C)[n+]([O-])c1C)C(=O)C(NCc1ccccc1)=CC2=O` the growth was 5.63% (active). For `COc1cc(-c2cc(-c3ccc(Nc4nc(Nc5ccc(Cl)cc5)nc(Nc5ccc(Cl)cc5)n4)cc3)no2)cc(OC)c1OC`, the growth was 45.9% (inactive). With `c1ccc(-c2nc3ccccc3[nH]2)c(OCCCCCOc2ccccc2-c2nc3ccccc3[nH]2)c1` the growth was 111% (inactive). `C=C1C(=O)O[C@@H]2C3C(=C(C)CC[C@@H]12)CC1O[C@]13C` (stereo not given in full) was tested, and the growth was 56.8% [6.75 µM] (inactive). With `N#Cc1c(-c2cccc(Cl)c2)cc(-c2cccnc2)[nH]c1=O` the growth was 87.3% (inactive). With `C/C(Cc1ccc(Cl)cc1)=C(\c1ccc(OCCN2CCCCCC2)cc1)c1ccc(OC(=O)c2ccccc2)cc1` the growth was 46.3% (inactive). For `COC12C=C/C(=C(/C(=O)OCc3csc(SC)n3)C(=O)CCCCCCCCC3(OC)C=C/C(=C(/C(=O)OCc4cnc(SC)s4)C(=O)CCCCCCCC1)O3)O2` (stereo not given), the growth was 41.9% (inactive). With `Cc1nn(C)c2ncnc(N/N=C/c3cccc(O)c3O)c12` the growth was 19% (inactive). `COc1ccc(C(=O)/C=C/c2ccccc2)cc1S(N)(=O)=O` was tested, and the growth was 77.6% (inactive).
